# Reference: PubChem BioAssay (Tox21)
# Records with an inconclusive call do not appear. A number with no mark means an inactive call. Calls of active or inactive are those of the source. The call rests on the fitted dose curve.
# Target: Beta-2 adrenergic receptor (Homo sapiens) (UniProt P07550)
# Test: Adrenergic beta2 receptor (ADRB2) small molecule antagonists, cell-based qHTS assay (AID 1963592); further: nearly all actives have a fitted effect of over 50% in size
# Conditions: CHO-ADRB2 cells, isoproterenol-stimulated cAMP HTRF ratio, 0.5 h; series mostly up to 92.4 µM; activity change, negative = inhibition: at the top concentration
# Excerpt: U.S. Tox21 Program National Center for Advancing Translational Sciences [NCATS] Division of Preclinical Innovation [DPI] U.S. Environmental Protection Agency [EPA] National Institutes of Environmental Health Sciences [NIEHS] National Toxicology Program [NTP] U.S. Food and Drug Administration [FDA] Tox21 Assay Overview: Beta adrenergic receptors (Beta-ARs) belong to the G-protein coupled receptor (GPCR) superfamily, includes three subtypes - beta1, beta2, and beta3. Beta1-AR is the predominant receptor subtype expressed in the heart, and beta2-AR is expressed in the kidney, lung, blood vessel and in the heart, and beta3 is found in the adipocytes. Beta1 and 2 ARs couple to Gs protein and elevate cyclic adenosine mono phosphate (cAMP), which activates protein kinase A and leads to the downstream signaling responsible for the physiological actions. Beta-AR agonists or antagonists are the most prescribed therapeutic agents for heart failure and asthma, and these were one of the first target receptors for the rational drug design. Tox21 10K compound library was screened using the cAMP-Gs dynamic assay (Cisbio Bioassays, Shelton, CT) to identify agonists/antagonists of the Gs-coupled human adrenergic, beta2 receptor (ADRB2) in the CHO-ADRB2 cell line (Codex BioSolutions, Inc. Gaithersburg, MD), which stably over-expresses ADRB2. The principle of cAMP-Gs dynamic assay is based on HTRF technology, which facilitates the fluorescence resonance energy transfer (FRET) between donor Europium cryptate and acceptor d2-labeled cAMP. The cAMP generated within cells competes with the red acceptor, d2-labled cAMP, for binding to the monoclonal anti-cAMP-cryptate (Europium donor). An increase in intracellular cAMP leads to the disruption of FRET signal, and the signal is inversely proportional to the cAMP concentration. Propranolol HCl (Sigma-Aldrich, St. Louis, MO) was used as a positive control in the screening.
# Tox21 Assay Protocol Summary: CHO-ADRB2 cells were dispensed at 1,000/well in 4uL assay medium into white/solid 1536-well plates (Greiner Bio-One North America Inc., Monroe, NC) using a Multidrop Combi dispenser (ThermoFisher Scientific, Waltham, MA). The assay plates were incubated at 37C and 5% CO2 for an overnight (18-20hr). Then positive control and test compounds dissolved in DMSO were transferred to the assay plates at 23nL using a Pintool station (Wako, San Diego, CA). Following the compound and positive control transfer, 1uL agonist-stimulation mix containing 1nM Isoproterenol HCl, 100uM IBMX and 25uM Ro-20-1724 was added to each well of the assay plates using BioRAPTR Flying Reagent Dispenser (FRD, Beckman Coulter, Brea, CA). The assay plates were incubated at room temperature for 0.5hr. Then 2.5ul each d2-labled cAMP and anti-cAMP-cryptate solutions were added separately to each well of the assay plates using an FRD and the assay plates were incubated at room temperature for 1hr. The fluorescence signal was measured at two different wavelengths (665nm and 615nm) using an Envision plate reader (Perkin Elmer, Shelton, CT). Data were expressed as the ratio of 665 nm/615 nm.
# On the % scale 0 is the no-effect control and ±100 the full control effect.
# Beta-2 adrenergic receptor (Homo sapiens), sequence (P07550 whole entry, looked up): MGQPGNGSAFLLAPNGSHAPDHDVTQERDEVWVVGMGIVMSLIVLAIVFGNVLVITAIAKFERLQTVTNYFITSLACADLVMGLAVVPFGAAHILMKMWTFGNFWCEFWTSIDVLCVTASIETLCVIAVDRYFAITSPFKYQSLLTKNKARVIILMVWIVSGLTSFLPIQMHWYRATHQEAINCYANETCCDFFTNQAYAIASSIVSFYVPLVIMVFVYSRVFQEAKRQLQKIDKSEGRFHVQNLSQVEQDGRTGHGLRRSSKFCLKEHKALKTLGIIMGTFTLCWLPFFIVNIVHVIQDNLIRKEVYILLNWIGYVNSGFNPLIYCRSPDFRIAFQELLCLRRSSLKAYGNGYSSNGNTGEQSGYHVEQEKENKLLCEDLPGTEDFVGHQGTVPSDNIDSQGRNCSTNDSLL
SMILES,"activity change, negative = inhibition",Potency
C[N+]1([O-])CCOCC1,2.09%,–
CC1=CC[C@@H]2C[C@H]1C2(C)C,-16.3% [at 19 µM],–
Cc1ccccc1S(N)(=O)=O,5.01%,–
O=C(O[C@@H]1Cc2c(O)cc(O)cc2O[C@@H]1c1cc(O)c(O)c(O)c1)c1cc(O)c(O)c(O)c1,–,inactive
Nc1ccc(S(=O)(=O)Nc2ccc(Cl)nn2)cc1,0.735% [at 42.5 µM],–
Clc1ccccc1-c1nc(-c2ccncc2)no1,-6.73% [at 42.5 µM],–
O=P(O)(O)O,–,inactive
CCCCCCCCCOCC1CO1 (stereo not given),-0.265%,–
CC(C)(CO)[C@@H](O)C(=O)NCCC(=O)O,6.47%,–
Oc1ccc(/C=C/c2cc(O)cc(O)c2)cc1,–,inactive
CCCC=O,-0.118%,–
O=C(O)c1ccccc1[N+](=O)[O-],-7.2%,–
CCCCCCOC(=O)c1ccccc1O,4.3%,–
CC(=O)OC1CC(C)OC(C)O1 (stereo not given),–,inactive
Clc1ccc2c(Cl)ccnc2c1,-10.8%,–
O=C(O)c1cccc(C[C@@H]2COc3ccc(OCc4nc5cc(F)ccc5s4)cc3[C@@H]2O)c1,-5.36%,–
NC(=S)Nc1cccc2ccccc12,-15.5% [at 8.39 µM],–
Cc1c(I)c(=O)n(-c2ccccc2)n1C,-11.2% [at 42.5 µM],–
CCCCCCCCc1ccc(Nc2ccc(CCCCCCCC)cc2)cc1,-1.19% [at 42.5 µM],–
CC[C@]1(O)C[C@@H]2CN(CCc3c([nH]c4ccccc34)[C@@](C(=O)OC)(c3cc4c(cc3OC)N(C)[C@H]3[C@@](O)(C(=O)OC)[C@H](OC(C)=O)[C@]5(CC)C=CCN6CC[C@]43[C@@H]65)C2)C1,–,inactive

SMILES,"activity change, negative = inhibition",Potency
COC(=O)c1cc(Cl)c(NC(C)=O)cc1OC,-13.8% [at 42.5 µM],–
CN(C)CCCNCCCN(C)C,0.0044%,–
CN(C)c1ccc(C(=N)c2ccc(N(C)C)cc2)cc1,-1.99%,–
CCc1c(Br)c(Br)c(Br)c(Br)c1Br,-6.07%,–
OCCNCCO,–,inactive
NC1CCCCC1N (stereo not given),–,inactive
COC(/C=C(\C)CCC=C(C)C)OC,-14.8%,–
C[C@@H](O)[C@H]1C(=O)N2C(C(=O)O)=C([C@H]3CCCO3)S[C@H]12,-15.8% [at 42.5 µM],–
COc1ccc(C#N)cc1,-8.02%,–
CCCSSCCC,4.96%,–
CC(C)N=C=NC(C)C,-6.14%,–
COc1cc(C=O)ccc1OC(=O)C(C)C,-7.31%,–
C/C=C/C(=O)O,–,inactive
CCOC(=O)[C@H](CCc1ccccc1)N[C@@H](C)C(=O)N1Cc2ccccc2C[C@H]1C(=O)O,–,inactive
COCc1ccc(COC)cc1,4.25%,–
CC(O)C(CO)C(C)O (stereo not given),0.0023%,–
CC(=O)N[C@H]1[C@H]([C@H](O)[C@H](O)CO)OC(C(=O)O)=C[C@@H]1N=C(N)N,0.0079% [at 42.5 µM],–
O=C[C@H](O)[C@@H](O)[C@H](O)[C@H](O)CO,-2.19%,–
C=CCCCCCCCC,1.36%,–
Oc1cccc2ccccc12,–,inactive
